# In PubChem BioAssay:
# Records with an inconclusive call do not appear. Calls of active or inactive are those of the source.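 How the source made its calls, unless noted: active means response below a set limit, under 55% cells CD8-positive and vesicle-bound, and CD8 cells' 90th-percentile brightness under 279; inactive means the rest.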 Peptide text beside a SMILES is read from it. * marks the point of attachment. Boc = CC(C)(C)OC(=O)*
# Tests used:
# [1] = yeast TOR pathway RPL19A-GFP modulators, primary screen, cell-based, S. cerevisiae, multiplex flow cytometry (AID 1862; in the data active means percent of DMSO control GFP below about 86%;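 further: lower values mimic rapamycin by blocking the RPL19A rise seen in DMSO cells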); conditions: S. cerevisiae RPL19A-GFP strain, flow cytometry fluorescence, 3 h; at 10 µM; stronger effect = lower value
# [2] = modulators of MEP2-GFP levels in yeast, primary screen, S. cerevisiae, multiplex flow cytometry (AID 1867;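 active means GFP response, as percent of the DMSO control, above the screen-wide mean plus 3 SD, about 139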;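 further: median GFP channel fluorescence of barcode-gated MEP2-GFP cells measured by flow cytometry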); conditions: S. cerevisiae MEP2-GFP strain, 3 h, at 10 µM, stronger effect = higher value, 100% means same as DMSO wells
# [3] = modulators of CIT2-GFP expression in yeast, primary screen, S. cerevisiae, GFP fusion, multiplex flow cytometry (AID 1870;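 active means percent response above a set limit, the screen-wide mean plus 3 SD, cut at about 130% in these data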;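 further: barcoded CIT2-GFP strain pooled with four other GFP strains with rapamycin as positive control; median GFP fluorescence per well over plate mean of DMSO wells so 100% = DMSO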); conditions: 3 h, at 10 µM, stronger effect = higher value
# [4] = modulators of LAP4-GFP expression in yeast, primary screen, S. cerevisiae, multiplex flow cytometry (AID 1873;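 active means GFP signal, as percent of the solvent control, above the screen mean plus 3 SD, about 149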); conditions: 3 h, at 10 µM, stronger effect = higher value
# [5] = modulators of AGP1-GFP expression in yeast TOR pathway, primary screen, cell-based, multiplex flow cytometry, S. cerevisiae (AID 1887;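 active means GFP signal above the screen-wide mean plus 3 SD, that is over about 124.5% of the solvent control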;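 further: AGP1-GFP fusion strain of S. cerevisiae within a five-strain barcoded multiplex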); conditions: 3 h, at 10 µM, stronger effect = higher value
# [6] = inhibitors of CD8+ T cell-vesicle binding, pilot screen, LFA-1/ICAM-1 modulator project, MLPCN validation set, flow cytometry (AID 2523); conditions: 2C mouse CD8+ T cells, at 7 µM, stronger effect = lower value; double positive events: measured here: CD8+/vesicle+ event percentage;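 on vesicle binding response: mean PE anti-B7-1 fluorescence of CD8+ cells relative to row control; 100% = QL9-loaded vesicles with DMSO vehicle in the same plate row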
# [7] = molecular target: Integrin beta-1 (Homo sapiens) + Integrin alpha-4 (Homo sapiens) (UniProt P13612+P05556); assay: inhibition of HUTS-21 binding to VLA-4, pilot screen, VLA-4 allosteric modulator project, U937 cells, HUTS-21 mAb, flow cytometry, validation set (AID 2674;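 active means inhibition above 50%, about 3 SD of the validation set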;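 further: antibody binding induced by the VLA-4 ligand LDV present at three times its Kd; 0% = LDV ligand with antibody and no compound and 100% = antibody without LDV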); conditions: HUTS-21 LIBS mAb binding, at 6.7 µM, stronger effect = higher value, binding induced by LDV ligand
# Sequence of Integrin beta-1 (Homo sapiens) + Integrin alpha-4 (Homo sapiens) (P05556 whole entry, looked up): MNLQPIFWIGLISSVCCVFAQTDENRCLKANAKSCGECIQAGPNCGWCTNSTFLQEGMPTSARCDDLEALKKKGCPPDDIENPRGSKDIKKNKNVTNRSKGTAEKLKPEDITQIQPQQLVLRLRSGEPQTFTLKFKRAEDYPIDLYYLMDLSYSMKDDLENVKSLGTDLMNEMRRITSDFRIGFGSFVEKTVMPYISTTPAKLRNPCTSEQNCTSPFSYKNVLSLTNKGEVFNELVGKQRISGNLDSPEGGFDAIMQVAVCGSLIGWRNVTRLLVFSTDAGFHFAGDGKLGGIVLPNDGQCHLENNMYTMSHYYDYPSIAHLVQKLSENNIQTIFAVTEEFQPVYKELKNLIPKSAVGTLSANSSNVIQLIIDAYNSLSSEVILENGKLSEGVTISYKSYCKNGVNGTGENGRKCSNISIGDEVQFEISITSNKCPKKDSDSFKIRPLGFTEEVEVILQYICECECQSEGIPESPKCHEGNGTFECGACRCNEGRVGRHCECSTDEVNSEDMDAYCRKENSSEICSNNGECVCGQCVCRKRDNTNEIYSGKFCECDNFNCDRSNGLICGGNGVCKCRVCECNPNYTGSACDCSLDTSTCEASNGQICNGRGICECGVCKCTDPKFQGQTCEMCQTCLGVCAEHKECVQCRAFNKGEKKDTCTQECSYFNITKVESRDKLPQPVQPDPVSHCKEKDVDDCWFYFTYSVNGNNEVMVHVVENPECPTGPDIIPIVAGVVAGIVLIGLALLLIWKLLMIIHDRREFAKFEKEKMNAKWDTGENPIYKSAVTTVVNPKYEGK
# Sequence of Integrin beta-1 (Homo sapiens) + Integrin alpha-4 (Homo sapiens) (P13612 whole entry, looked up): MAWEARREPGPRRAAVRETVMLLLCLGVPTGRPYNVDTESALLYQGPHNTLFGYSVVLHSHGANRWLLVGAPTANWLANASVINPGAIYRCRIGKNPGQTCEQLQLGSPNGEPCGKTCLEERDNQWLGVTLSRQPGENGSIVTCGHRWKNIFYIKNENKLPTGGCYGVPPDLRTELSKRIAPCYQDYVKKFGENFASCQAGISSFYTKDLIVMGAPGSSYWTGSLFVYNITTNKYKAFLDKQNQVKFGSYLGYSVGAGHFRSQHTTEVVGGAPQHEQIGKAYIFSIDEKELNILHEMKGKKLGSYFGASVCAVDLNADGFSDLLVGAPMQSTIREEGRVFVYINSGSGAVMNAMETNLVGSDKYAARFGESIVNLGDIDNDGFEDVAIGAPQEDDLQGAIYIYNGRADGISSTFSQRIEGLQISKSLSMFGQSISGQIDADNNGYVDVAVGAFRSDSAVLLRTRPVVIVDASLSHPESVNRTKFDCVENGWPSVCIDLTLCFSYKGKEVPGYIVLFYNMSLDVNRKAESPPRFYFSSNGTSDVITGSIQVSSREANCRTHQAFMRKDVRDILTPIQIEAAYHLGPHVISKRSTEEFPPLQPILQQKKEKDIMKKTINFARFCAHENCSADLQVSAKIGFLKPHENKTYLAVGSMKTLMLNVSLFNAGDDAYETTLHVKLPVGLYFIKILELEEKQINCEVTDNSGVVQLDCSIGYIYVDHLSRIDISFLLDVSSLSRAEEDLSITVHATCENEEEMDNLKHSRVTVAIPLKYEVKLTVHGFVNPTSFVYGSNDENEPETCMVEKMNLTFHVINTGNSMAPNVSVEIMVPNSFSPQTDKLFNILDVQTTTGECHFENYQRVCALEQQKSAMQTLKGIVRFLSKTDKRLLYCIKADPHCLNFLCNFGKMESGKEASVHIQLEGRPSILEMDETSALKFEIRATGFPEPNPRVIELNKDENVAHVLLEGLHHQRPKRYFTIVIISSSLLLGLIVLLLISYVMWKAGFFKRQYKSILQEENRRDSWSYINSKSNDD
# [8] = superoxide lowering in aged yeast cells, pilot screen, validation compound set (AID 2706;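 active means superoxide response below 65% of plate, a cut near 3 SD across the whole screen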;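 further: yeast exposed to compound for one week at 30 degrees C before staining; 100% = mean of all compound wells on the same plate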); conditions: S. cerevisiae aging, superoxide DHE fluorescence; at 10 µM, stronger effect = lower value
# [9] = molecular target: Beta-adrenergic receptor kinase 1 (Homo sapiens) (UniProt P25098); assay: GRK2 binders displacing RNA aptamer, biochemical, validation, human GRK2, bead flow cytometry (AID 488806;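 active means aptamer binding inhibition above 30%, about 3 SD of noise from non-fluorescent compounds; inactive means inhibition at or below 30%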); conditions: bead-bound GRK2, FAM-aptamer displacement, at 10 µM, stronger effect = higher value
# Sequence of Beta-adrenergic receptor kinase 1 (Homo sapiens) (P25098 whole entry, looked up): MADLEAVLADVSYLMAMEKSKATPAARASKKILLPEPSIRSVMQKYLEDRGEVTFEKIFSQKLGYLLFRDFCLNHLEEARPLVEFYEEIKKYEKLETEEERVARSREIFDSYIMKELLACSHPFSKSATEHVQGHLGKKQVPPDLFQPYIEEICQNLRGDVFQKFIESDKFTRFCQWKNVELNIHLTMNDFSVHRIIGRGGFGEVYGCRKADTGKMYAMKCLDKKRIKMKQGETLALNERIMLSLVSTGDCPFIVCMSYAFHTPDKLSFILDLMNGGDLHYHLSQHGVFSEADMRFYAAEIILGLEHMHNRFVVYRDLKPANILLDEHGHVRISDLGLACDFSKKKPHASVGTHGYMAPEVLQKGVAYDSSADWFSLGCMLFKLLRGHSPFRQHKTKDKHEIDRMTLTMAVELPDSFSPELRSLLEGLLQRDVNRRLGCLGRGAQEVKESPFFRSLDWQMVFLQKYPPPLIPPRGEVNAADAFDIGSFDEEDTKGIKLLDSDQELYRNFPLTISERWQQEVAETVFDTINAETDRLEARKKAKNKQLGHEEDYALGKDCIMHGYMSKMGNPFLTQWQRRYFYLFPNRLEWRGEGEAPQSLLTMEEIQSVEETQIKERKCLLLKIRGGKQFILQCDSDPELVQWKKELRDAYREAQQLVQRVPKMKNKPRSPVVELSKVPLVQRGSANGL
# [10] = molecular target: AP-2 complex subunit beta (Homo sapiens) (UniProt P63010); assay: inhibitors of arrestin peptide binding to AP2, pilot screen, biochemical, validation set, GST-AP2 beads, flow cytometry (AID 504541;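 active means inhibition above 54%, about 3 SD of non-fluorescent compounds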;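 further: AP2 carries R879A mutation and is captured from E. coli lysate; bead-bound FITC arrestin peptide fluorescence measuring arrestin peptide binding to AP2; 0% = DMSO wells and 100% = excess unlabeled arrestin peptide control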); conditions: FITC arrestin peptide, at 10 µM, stronger effect = higher value, AP2 beta2 appendage fragment, R879A mutant
# Sequence of AP-2 complex subunit beta (Homo sapiens) (P63010 whole entry, looked up, the tested form may be a part, one chain of several): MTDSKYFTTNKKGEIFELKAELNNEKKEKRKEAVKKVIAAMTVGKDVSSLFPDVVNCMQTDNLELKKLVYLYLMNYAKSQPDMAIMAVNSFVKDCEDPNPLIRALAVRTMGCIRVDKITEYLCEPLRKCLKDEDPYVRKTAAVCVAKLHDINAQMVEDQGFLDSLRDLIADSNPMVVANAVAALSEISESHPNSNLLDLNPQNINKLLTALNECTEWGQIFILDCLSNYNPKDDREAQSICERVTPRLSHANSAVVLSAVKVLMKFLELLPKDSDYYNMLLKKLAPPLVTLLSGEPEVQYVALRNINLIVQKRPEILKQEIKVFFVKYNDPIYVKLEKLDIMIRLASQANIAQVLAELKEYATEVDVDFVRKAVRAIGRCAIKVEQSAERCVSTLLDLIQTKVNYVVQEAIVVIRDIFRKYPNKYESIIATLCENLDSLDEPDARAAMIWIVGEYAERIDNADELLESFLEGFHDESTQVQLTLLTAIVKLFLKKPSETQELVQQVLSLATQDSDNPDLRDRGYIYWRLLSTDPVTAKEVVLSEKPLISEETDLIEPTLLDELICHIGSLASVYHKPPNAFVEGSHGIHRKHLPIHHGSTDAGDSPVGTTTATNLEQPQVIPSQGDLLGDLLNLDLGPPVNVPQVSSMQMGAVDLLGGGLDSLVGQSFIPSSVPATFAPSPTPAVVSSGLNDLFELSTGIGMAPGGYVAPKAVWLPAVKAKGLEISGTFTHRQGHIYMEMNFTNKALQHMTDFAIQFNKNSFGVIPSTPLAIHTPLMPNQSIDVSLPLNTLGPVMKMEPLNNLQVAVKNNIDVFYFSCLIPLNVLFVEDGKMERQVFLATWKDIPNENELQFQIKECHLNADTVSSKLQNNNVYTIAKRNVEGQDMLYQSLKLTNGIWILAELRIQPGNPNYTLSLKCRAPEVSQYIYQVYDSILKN
# [11] = yeast V-ATPase proton transport modulators, S. cerevisiae, pHLuorin, HTS validation (AID 504600; in the data active means response above about 15%;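 further: plate controls were DMSO for no effect and reference compound for full effect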); conditions: S. cerevisiae pHLuorin cytosolic pH, at 10 µM, stronger effect = higher value
# [12] = test system: anti-desmoglein-3 scFv antibody binding to human DSG3; assay: inhibitors of anti-DSG3 scFv binding to DSG3, pilot screen, biochemical, validation compound set, bead-based, flow cytometry (AID 588368;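 active means binding below the plate cutoff, the plate median minus 3 SD, with a reading above zero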;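 further: signal is the median channel fluorescence of bead-bound GFP antibody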); conditions: Protein G beads, DSG3-Fc, scFv-GFP binding, at 10 µM, stronger effect = lower value
# [13] = inhibitors of fungal efflux pumps CDR1, CDR2, MDR1, pilot screen, validation compound set, multiplex, phenotypic (AID 588506;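 active means efflux inhibition above 0.42, the validation set average plus 4 SD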;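 further: Nile Red retained in cells so higher fluorescence means more efflux inhibition; 0 = negative control wells and 1 = enniatin B 25 µM full block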); conditions: S. cerevisiae pump-expressing triplex, Nile Red efflux flow cytometry; at 10 µM; stronger effect = higher value; the pumps come from Candida albicans
# [14] = molecular target: ATP-binding cassette sub-family B member 6 (Homo sapiens) (UniProt Q9NP58); assay: ABCB6 transporter inhibitors, pilot screen, K562-ABCB6 cells, flow cytometry, validation set (AID 588550;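 active means inhibition above the screen-wide mean plus 3 SD, about 51%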;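 further: 0% = DMSO wells and 100% = benzethonium chloride 70 µM positive control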); conditions: K562-ABCB6 porphyrin accumulation, 1 h, at 10 µM, stronger effect = higher value
# Sequence of ATP-binding cassette sub-family B member 6 (Homo sapiens) (Q9NP58 whole entry, looked up): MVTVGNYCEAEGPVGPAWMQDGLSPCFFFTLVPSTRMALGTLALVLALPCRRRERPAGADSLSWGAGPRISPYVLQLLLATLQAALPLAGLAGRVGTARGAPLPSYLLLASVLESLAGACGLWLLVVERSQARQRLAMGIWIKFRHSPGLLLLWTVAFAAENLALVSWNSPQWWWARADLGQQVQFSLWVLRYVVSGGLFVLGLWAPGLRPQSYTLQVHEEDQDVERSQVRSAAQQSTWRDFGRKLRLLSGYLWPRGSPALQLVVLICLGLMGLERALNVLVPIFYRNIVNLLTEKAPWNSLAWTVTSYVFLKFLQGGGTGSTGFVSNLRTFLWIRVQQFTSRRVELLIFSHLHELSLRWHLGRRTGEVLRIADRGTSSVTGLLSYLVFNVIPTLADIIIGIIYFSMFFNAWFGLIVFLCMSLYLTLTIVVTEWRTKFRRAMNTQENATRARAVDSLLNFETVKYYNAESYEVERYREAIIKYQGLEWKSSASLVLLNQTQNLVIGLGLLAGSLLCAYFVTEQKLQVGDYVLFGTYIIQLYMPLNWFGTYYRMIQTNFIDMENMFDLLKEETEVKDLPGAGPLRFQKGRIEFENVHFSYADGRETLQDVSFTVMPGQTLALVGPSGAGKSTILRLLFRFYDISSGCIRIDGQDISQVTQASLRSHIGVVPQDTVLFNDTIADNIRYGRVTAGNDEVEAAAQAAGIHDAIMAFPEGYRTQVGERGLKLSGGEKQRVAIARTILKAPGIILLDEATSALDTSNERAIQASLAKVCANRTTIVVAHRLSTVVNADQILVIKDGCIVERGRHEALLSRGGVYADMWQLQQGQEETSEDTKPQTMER
# [15] = promoters of myeloid differentiation in arrested cells, primary screen, cell-based, GFP/MAC1 double positive, flow cytometry, validation set (AID 588685;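 active means differentiation response of at least 50%, scaled between solvent and reference control, from cells with both markers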;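 further: compound exposure lasts four days before antibody staining and flow analysis; 0% = DMSO wells and 100% = 5 µM fulvestrant positive control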); conditions: ER-HoxA9 marrow cells, stronger effect = higher value, normalized: vehicle 0, fulvestrant 100
# [16] = molecular target: Beta-2 adrenergic receptor (Homo sapiens) (UniProt P07550); assay: beta2AR agonists driving receptor internalization, pilot screen, cell-based, FAP fluorogen, flow cytometry, validation set (AID 504459;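 active means percent response above 42, roughly 3 SD of non-fluorescent test compounds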;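 further: agonist-driven loss of surface beta2AR via internalization measured by FAP dye flow cytometry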); conditions: Am2.2-beta2AR cells, FAP surface receptor flow cytometry; at 10 µM; stronger effect = higher value
# Sequence of Beta-2 adrenergic receptor (Homo sapiens) (P07550 whole entry, looked up): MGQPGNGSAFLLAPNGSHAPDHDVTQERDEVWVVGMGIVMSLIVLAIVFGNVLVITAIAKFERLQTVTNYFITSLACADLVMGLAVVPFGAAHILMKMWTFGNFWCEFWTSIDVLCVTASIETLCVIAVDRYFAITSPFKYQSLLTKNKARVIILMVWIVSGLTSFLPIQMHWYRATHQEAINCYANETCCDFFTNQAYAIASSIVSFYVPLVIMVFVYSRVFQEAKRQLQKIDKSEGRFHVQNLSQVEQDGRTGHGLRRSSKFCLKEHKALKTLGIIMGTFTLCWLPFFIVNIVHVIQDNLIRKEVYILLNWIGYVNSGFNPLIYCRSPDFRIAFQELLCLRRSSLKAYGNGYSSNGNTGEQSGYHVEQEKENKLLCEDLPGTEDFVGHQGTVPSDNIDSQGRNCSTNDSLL
Structure (SMILES),percent of DMSO control GFP [1],GFP response vs DMSO [2],percent response of DMSO control [3],GFP response vs DMSO [4],"GFP response, % of DMSO [5]",double positive events [6] [%],vesicle binding response [6],inhibition [7],superoxide response (% of plate) [8],aptamer binding inhibition [9],inhibition [10],response [11],binding (% of control) [12],efflux inhibition (fraction of control) [13],inhibition [14],differentiation response [15],response [16]
COc1ccc2oc(=O)c(C(=O)N3CCN(c4ccccc4)CC3)cc2c1,97.8% (inactive),93.8% (inactive),101% (inactive),89.3% (inactive),90.3% (inactive),52.5,130% (inactive),12.8% (inactive),110% (inactive),2% (inactive),10.5% (inactive),-1.57% (inactive),101% (inactive),-0.54 (inactive),10% (inactive),25.6% (inactive),
CN(C)c1ccc(O)c2c1CC1CC3[C@@H](N(C)C)C(=O)C(C(N)=O)=C(O)[C@]3(O)C(=O)C1=C2O (stereo partly drawn),100% (inactive),101% (inactive),97.6% (inactive),93.7% (inactive),93% (inactive),63,162% (inactive),4.27% (inactive),99.5% (inactive),29% (inactive),6.63% (inactive),-2.16% (inactive),93.6% (inactive),,6% (inactive),-3.11% (inactive),1.7% (inactive)
CC(C)C[C@H](NC(=O)[C@@H]1Cc2ccccc2CN1C(=O)OC(C)(C)C)C(=O)NCC1CCC(C(=O)O)CC1 (stereo partly drawn),99.3% (inactive),95.9% (inactive),105% (inactive),92.3% (inactive),99.9% (inactive),59.9,257% (inactive),1.62% (inactive),93.6% (inactive),3% (inactive),-3.49% (inactive),-10.3% (inactive),101% (inactive),-0.12 (inactive),7% (inactive),-27.6% (inactive),
CC1COc2c(N3CCN(C)CC3)c(F)cc3c(=O)c(C(=O)O)cn1c23 (stereo not drawn),92.2% (inactive),120% (inactive),103% (inactive),77.6% (inactive),90.8% (inactive),64.3,109% (inactive),11.3% (inactive),112% (inactive),2% (inactive),2.93% (inactive),-5.31% (inactive),95.4% (inactive),,7% (inactive),-5.73% (inactive),-5.81% (inactive)
COc1ccc(CN(CCN(C)C)c2ccccn2)cc1,102% (inactive),107% (inactive),108% (inactive),103% (inactive),107% (inactive),60.3,60% (inactive),2.66% (inactive),109% (inactive),0% (inactive),-5.39% (inactive),0.3% (inactive),99.3% (inactive),,4% (inactive),2.2% (inactive),-10.3% (inactive)
O=C(NCCCCCc1nc2ccccc2[nH]1)c1ccccc1Cl,101% (inactive),107% (inactive),98.6% (inactive),95.9% (inactive),103% (inactive),62.5,124% (inactive),-7.79% (inactive),102% (inactive),3% (inactive),,-2.36% (inactive),109% (inactive),0.69 (active),6% (inactive),10.1% (inactive),25.8% (inactive)
C/C(=N\N=C1\NC(=O)C(CC(=O)Nc2ccc(Cl)cc2)S1)c1ccco1 (stereo not drawn),105% (inactive),101% (inactive),104% (inactive),91.3% (inactive),99.1% (inactive),54.2,112% (inactive),-17% (inactive),101% (inactive),16% (inactive),3.65% (inactive),-0.13% (inactive),94.4% (inactive),0.22 (inactive),8% (inactive),0% (inactive),
C[C@]12CC[C@H]3C(=CCc4cc(O)ccc43)[C@@H]1CCC2=O,101% (inactive),94.8% (inactive),90% (inactive),110% (inactive),92.1% (inactive),59.4,172% (inactive),7.22% (inactive),102% (inactive),7% (inactive),2.28% (inactive),-1.47% (inactive),103% (inactive),0.25 (inactive),4% (inactive),1.41% (inactive),
COc1ccc2c(c1)CC[C@@H]1[C@@H]2CC[C@]2(C)C(=O)CC[C@@H]12,102% (inactive),102% (inactive),98.6% (inactive),133% (inactive),104% (inactive),58.2,122% (inactive),-7.79% (inactive),98.6% (inactive),-1% (inactive),-2.71% (inactive),109% (active),102% (inactive),,3% (inactive),-0.18% (inactive),-15.3% (inactive)
CN1CCC(=C2c3ccccc3CC(=O)c3sccc32)CC1,101% (inactive),101% (inactive),108% (inactive),94.8% (inactive),101% (inactive),62.4,136% (inactive),-3.77% (inactive),96.5% (inactive),-2% (inactive),-10.2% (inactive),1.45% (inactive),105% (inactive),,4% (inactive),-14.8% (inactive),11.7% (inactive)
CC(C)CC(NC(=O)C1CCCN1C(=O)OC(C)(C)C)C(=O)NCC(N)=O (stereo not drawn) (Boc-Pro-Leu-Gly-NH2; configuration not given here),97.3% (inactive),98.9% (inactive),92% (inactive),94.3% (inactive),91.8% (inactive),62.8,171% (inactive),-3.97% (inactive),89.5% (inactive),4% (inactive),-1.69% (inactive),-1.76% (inactive),102% (inactive),0.18 (inactive),8% (inactive),19.2% (inactive),
COc1cc(Cl)cc2c1Sc1ccccc1/C2=C/CCN(C)C,97.1% (inactive),105% (inactive),94.9% (inactive),93.7% (inactive),92.6% (inactive),63.9,1310% (inactive),-7.47% (inactive),104% (inactive),-8% (inactive),,0.4% (inactive),110% (inactive),-0.09 (inactive),0% (inactive),-2.64% (inactive),20% (inactive)
CC(C)CN1CC(C(=O)O)CC1=O (stereo not drawn),96.1% (inactive),101% (inactive),96% (inactive),104% (inactive),102% (inactive),56,66.5% (inactive),1.12% (inactive),102% (inactive),0% (inactive),,-1.05% (inactive),104% (inactive),-0.57 (inactive),4% (inactive),5.73% (inactive),-5.23% (inactive)
OCCN1CCN(CCCN2c3ccccc3Sc3ccc(Cl)cc32)CC1,104% (inactive),104% (inactive),100% (inactive),112% (inactive),121% (inactive),64.3,268% (inactive),68.7% (active),111% (inactive),-10% (inactive),29.9% (inactive),5.46% (inactive),115% (inactive),0.71 (active),-3% (inactive),-11.9% (inactive),
CC(C)NC(=O)c1ccc(C(C)C)cc1,98.4% (inactive),102% (inactive),108% (inactive),118% (inactive),101% (inactive),63.6,255% (inactive),-11.3% (inactive),109% (inactive),-2% (inactive),-5.8% (inactive),-1.44% (inactive),102% (inactive),,13% (inactive),2.4% (inactive),0.9% (inactive)
CC(C)NNC(=O)c1ccncc1,100% (inactive),101% (inactive),107% (inactive),114% (inactive),111% (inactive),55.2,178% (inactive),-7.7% (inactive),101% (inactive),2% (inactive),-13.9% (inactive),-0.37% (inactive),98.7% (inactive),0.22 (inactive),3% (inactive),-26% (inactive),
Cn1c(=O)c2c(ncn2Cc2ccccc2)n(C)c1=O,100% (inactive),105% (inactive),88.6% (inactive),103% (inactive),109% (inactive),65.2,182% (inactive),-1.97% (inactive),96.4% (inactive),0% (inactive),,-0.4% (inactive),104% (inactive),0 (inactive),6% (inactive),-16.8% (inactive),-23% (inactive)
CO/N=C(\C(=O)N[C@@H]1C(=O)N2C(C(=O)O)=C(COC(C)=O)CS[C@H]12)c1csc(N)n1 (stereo in doubt),95.8% (inactive),99.9% (inactive),94.9% (inactive),90.3% (inactive),93.4% (inactive),61.1,224% (inactive),5.36% (inactive),93.9% (inactive),3% (inactive),2.47% (inactive),-3.75% (inactive),97.5% (inactive),-0.09 (inactive),11% (inactive),6.26% (inactive),
